Common to all, as to assay: NCI-60 one-dose screen, 48 h (100 = growth as untreated, 0 = no growth, -100 = all killed)
Holding throughout (conditions): 10 µM

Experiment [1] relates to NCI-H23 lung.
For experiment [2], the system named is NCI-H226 lung.
Experiment [3] has as its system NCI-H322M lung.
For experiment [4], the system named is HOP-62 NSCLC.
Experiment [5] deals with NCI-H460 lung.
Experiment [6] deals with HOP-92 NSCLC.
Experiment [7] has as its system NCI-H522 lung.
Experiment [8] concerns A549/ATCC NSCLC.
The subject of experiment [9] is 786-0 renal.
The test system of experiment [10] is COLO 205 colon.
Experiment [11] has as its system DU-145 prostate.
The test system of experiment [12] is K-562 leukemia.
For experiment [13], the system named is MALME-3M melanoma.
In experiment [14] the test system is MDA-MB-231 breast.
Experiment [15] deals with SF-268 CNS.
Experiment [16] relates to SF-295 CNS.
Experiment [17] relates to SF-539 CNS.
Experiment [18] deals with UACC-257 melanoma.
In experiment [19] the test system is M14 melanoma.
Experiment [20] concerns RXF 393 renal.

For 7 compounds, growth results are on record in PubChem BioAssay (NCI).

Compounds without any hit were thinned out: in the full panel of roughly 83,000, 20% have a hit.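 For each line, cells grew in 96-well plates with the test compound present at a single concentration for 48 hours.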 Values without a mark were called inactive. Active and inactive are the calls of the source. Rule for the calls: active = growth percent below 10; inactive = the rest.

With `CS(=O)(=O)Nc1ccc([N+](=O)[O-])cc1Oc1ccccc1`, the growth was 92.6% in experiment [1]; 96% in experiment [2]; 103% in [3]; 93% in [4]; 102% in experiment [5]; 51.8% in [6]. The growth was 92.6% in [7]; 89.3% in experiment [8]; 98.4% in experiment [9]; 99.7% in experiment [10]; 100% in experiment [11]; 78% in experiment [12]. The growth was 92.4% in experiment [13]; 118% in experiment [14]; 98.4% in [15]; 84.2% in experiment [16]; 104% in [17]; 94.7% in experiment [18]. The growth in [19] is 105%.

In the case of `CC(C)CCN(CCCNc1c2c(nc3cc(Cl)ccc13)CCCC2)CCC(C)C`, the growth in experiment [1] is 62.3%; in [2], 53.8%; in [3] it was 75%; in experiment [4], 77.9%; in experiment [5] it was 55.7%; in [6], 12.3%. For the same compound, the growth in experiment [7] was 82.1%; in [8], 85.4%; in experiment [9], 80.1%; in experiment [10], 32.6%; in experiment [11], 72.1%; in [12], 22.7%. Besides, the growth in experiment [14] is 21.8%; in experiment [20], 59.9%; in experiment [15], 73.9%; in [16], 66.7%; in experiment [17], 69.8%; in experiment [18] it was 71.4%. Moreover, the growth in experiment [19] is 4.03% (active).

For the compound `Cc1cc(C(C)(C)CC(C)(C)C)ccc1OCCOCC[N+](C)(C)Cc1ccccc1`, the growth is -20% (active) in [1]; -18% (active) in experiment [2]; 20.6% in [3]; -83.5% (active) in experiment [4]; -72.2% (active) in experiment [5]; -72.5% (active) in [6]. For the same compound, the growth was -50.1% (active) in experiment [7]; 36.7% in experiment [8]; -19.4% (active) in experiment [9]; -81.6% (active) in [10]; 22.4% in experiment [11]; -53.8% (active) in experiment [12]. Also, the growth was -35.5% (active) in experiment [13]; -67.7% (active) in experiment [14]; -69.7% (active) in [15]; -14.3% (active) in experiment [16]; -82.6% (active) in experiment [17]; 22.9% in experiment [18]. For the same compound, in experiment [19], the growth is -83.2% (active).

Consider `COc1ccc2nc(/C=C/c3ccc(N(C)C)cc3)sc2c1`, for which the growth is 89.5% in experiment [1]; 99.5% in experiment [2]; 99.6% in experiment [3]; 108% in experiment [4]; 110% in [5]; 93.3% in [6]. Besides, the growth in experiment [7] is 90.6%; in experiment [8], 105%; in experiment [9], 93%; in experiment [10] it was 145%; in experiment [11], 111%; in [12] it was 73.5%. Besides, the growth in experiment [13] is 97.4%; in experiment [14] it was 95.6%; in [15], 102%; in [16] it was 93.1%; in experiment [17] it was 103%; in experiment [18], 119%. Besides, in experiment [19], the growth was 103%.

Take `Cc1cn(C(=O)/C(Cl)=C(/Cl)C(=O)O)c2ccccc12`: the growth in experiment [1] is 96.7%; in experiment [2], 97.6%; in experiment [3] it was 128%; in experiment [4], 88%; in experiment [5] it was 114%; in [6], 80.4%. Also, the growth was 110% in experiment [7]; 111% in [8]; 116% in [9]; 91.7% in experiment [10]; 113% in experiment [11]; 97.9% in experiment [12]. Also, the growth in [14] is 96.3%; in [20] it was 112%; in experiment [15] it was 103%; in [16], 112%; in experiment [17], 111%; in experiment [18], 111%.

As for `Clc1cc(Cl)c(Cl)c(-c2nc(-c3cccnc3)cs2)c1`, the growth is 94.8% in experiment [1]; 90.9% in experiment [2]; 99.2% in experiment [3]; 114% in [4]; 92.2% in experiment [5]; 79.7% in [6]. Moreover, the growth in [7] is -51% (active); in experiment [8] it was 78.9%; in [9], 99.1%; in experiment [10], 57.1%; in [11], 37.2%; in experiment [12] it was 12%. Further, the growth was 28.6% in [13]; 74% in experiment [14]; 85.8% in experiment [15]; 100% in experiment [16]; 81.4% in experiment [17]; 64.2% in experiment [18]. Further, the growth in experiment [19] was 51.8%.

Regarding `Cc1cc(=O)oc2cc(OCc3cn(CC(O)CO)nn3)ccc12` (configuration not stated), the growth in experiment [1] was 94.1%; in [2] it was 104%; in [3], 109%; in experiment [4], 103%; in [5], 111%; in [6] it was 111%. The growth in experiment [7] is 107%; in experiment [8], 105%; in experiment [9], 111%; in experiment [10], 108%; in [11], 103%; in [12], 96.1%. For the same compound, the growth in experiment [13] is 109%; in experiment [14] it was 104%; in experiment [15] it was 109%; in experiment [16], 107%; in experiment [17], 95.9%; in experiment [18] it was 112%. For the same compound, in experiment [19], the growth was 106%.
